Source: PubChem BioAssay AID1159580 (chemical genetic matrix, 2015)
Out of some 5,500 compounds screened, about 2,000 (36%) were called active. Another 18% or so got no clear call; they are omitted. Rule as the data show it: active = normalized growth mostly below about 0.91 (no sharp cut-off); inconclusive = no clear call, values can overlap the other calls; inactive = mostly above about 0.92. The list shows a part of the results.

Test: chemical genetic growth profiling, strain panel (AID 1159580);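 also: tested at 20 µM; growth read once vehicle control cultures reached saturation at 30 °C; 1 = growth at the plate median or of vehicle wells; lower values mean less growth of the strain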
Conditions: growth OD
[1] = S. cerevisiae deletion strains, locus YDL101C, strain DUN1, active compounds read low
[2] = S. cerevisiae deletion strains, locus YHR030C, strain SLT2, active compounds read low

Measured: normalized growth

CCCCCn1c(Sc2ncc([N+](=O)[O-])s2)n[nH]c1=O
active: S. cerevisiae deletion strains, locus YAL013W, strain DEP1, active compounds read low 0.592 | S. cerevisiae deletion strains, locus YBR229C, strain ROT2, active compounds read low 0.463 | S. cerevisiae deletion strains, locus YCL061C, strain MRC1, active compounds read low 0.67 | [1] 0.559 | S. cerevisiae deletion strains, locus YDL134C, strain PPH21, active compounds read low 0.099 | S. cerevisiae deletion strains, locus YDR150W, strain NUM1, active compounds read low 0.615 | S. cerevisiae deletion strains, locus YEL061C, strain CIN8, active compounds read low 0.0768 | S. cerevisiae deletion strains, locus YGR078C, strain PAC10, active compounds read low 0.499 | [2] 0.0794 | S. cerevisiae deletion strains, locus YHR087W, strain rtc3, active compounds read low 0.53 | S. cerevisiae deletion strains, locus YJL187C, strain SWE1, active compounds read low 0.493 | S. cerevisiae deletion strains, locus YJR043C, strain POL32, active compounds read low 0.695 | S. cerevisiae deletion strains, locus YJR075W, strain HOC1, active compounds read low 0.471 | S. cerevisiae deletion strains, locus YKL190W, strain CNB1, active compounds read low 0.0782 | S. cerevisiae deletion strains, locus YLR039C, strain RIC1, active compounds read low 0.134 | S. cerevisiae deletion strains, locus YLR058C, strain SHM2 (second series), active compounds read low 0.675 | S. cerevisiae deletion strains, locus YLR085C, strain ARP6, active compounds read low 0.0989 | S. cerevisiae deletion strains, locus YLR262C, strain YPT6, active compounds read low 0.123 | S. cerevisiae deletion strains, locus YML094W, strain GIM5, active compounds read low 0.22 | S. cerevisiae deletion strains, locus YMR219W, strain ESC1, active compounds read low 0.624 | S. cerevisiae deletion strains, locus YMR263W, strain SAP30, active compounds read low 0.669 | S. cerevisiae deletion strains, locus YNL153C, strain GIM3, active compounds read low 0.0882 | S. cerevisiae deletion strains, locus YNL298W, strain CLA4 (second series), active compounds read low 0.0804 | S. cerevisiae deletion strains, locus YNL322C, strain KRE1, active compounds read low 0.917 | S. cerevisiae deletion strains, locus YNR030W, strain Alg12, active compounds read low 0.0933 | S. cerevisiae deletion strains, locus YPL055C, strain LGE1, active compounds read low 0.292 | S. cerevisiae deletion strains, locus YPL241C, strain CIN2, active compounds read low 0.1 | S. cerevisiae deletion strains, locus YPR135W, strain CTF4, active compounds read low 0.186 | S. cerevisiae strains, strain wild type, active compounds read low 0.0897

CCn1nc(C)cc1-c1nnc(Sc2ncc([N+](=O)[O-])s2)n1C
inactive: S. cerevisiae deletion strains, locus YAR019C, strain CDC15, active compounds read low 0.964 | S. cerevisiae deletion strains, locus YBL105C, strain PKC1, active compounds read low 0.968 | S. cerevisiae deletion strains, locus YBR135W, strain CKS1, active compounds read low 0.967 | S. cerevisiae deletion strains, locus YBR136W, strain MEC1, active compounds read low 0.962 | S. cerevisiae deletion strains, locus YBR160W, strain CDC28, active compounds read low 0.956 | S. cerevisiae deletion strains, locus YDL017W, strain CDC7, active compounds read low 0.974 | S. cerevisiae deletion strains, locus YDL028C, strain MPS1, active compounds read low 0.961 | [1] 0.983 | S. cerevisiae deletion strains, locus YDL108W, strain KIN28, active compounds read low 0.945 | S. cerevisiae deletion strains, locus YDL132W, strain cdc53, active compounds read low 0.966 | S. cerevisiae deletion strains, locus YDL214C, strain PRR2, active compounds read low 0.981 | S. cerevisiae deletion strains, locus YDR052C, strain DBF4, active compounds read low 0.988 | S. cerevisiae deletion strains, locus YDR054C, strain cdc34, active compounds read low 0.975 | S. cerevisiae deletion strains, locus YDR226W, strain ADK1, active compounds read low 0.959 | S. cerevisiae deletion strains, locus YDR477W, strain SNF1, active compounds read low 0.95 | S. cerevisiae deletion strains, locus YER123W, strain YCK3, active compounds read low 0.93 | S. cerevisiae deletion strains, locus YER133W, strain GLC7, active compounds read low 0.995 | S. cerevisiae deletion strains, locus YFL009W, strain cdc4, active compounds read low 0.958 | S. cerevisiae deletion strains, locus YFL029C, strain CAK1, active compounds read low 0.954 | S. cerevisiae deletion strains, locus YFR003C, strain YPI1, active compounds read low 0.971 | S. cerevisiae deletion strains, locus YFR019W, strain FAB1, active compounds read low 0.974 | S. cerevisiae deletion strains, locus YFR028C, strain CDC14, active compounds read low 0.968 | S. cerevisiae deletion strains, locus YGR040W, strain KSS1, active compounds read low 0.954 | S. cerevisiae deletion strains, locus YGR052W, strain FMP48, active compounds read low 1.02 | S. cerevisiae deletion strains, locus YGR092W, strain DBF2, active compounds read low 0.92 | [2] 1.03 | S. cerevisiae deletion strains, locus YHR079C, strain IRE1, active compounds read low 0.963 | S. cerevisiae deletion strains, locus YHR082C, strain KSP1, active compounds read low 1.01 | S. cerevisiae deletion strains, locus YHR205W, strain SCH9, active compounds read low 0.956 | S. cerevisiae deletion strains, locus YIL147C, strain SLN1, active compounds read low 0.967 | S. cerevisiae deletion strains, locus YJL095W, strain BCK1, active compounds read low 0.933 | S. cerevisiae deletion strains, locus YJL128C, strain PBS2, active compounds read low 0.94 | S. cerevisiae deletion strains, locus YJL157C, strain FAR1, active compounds read low 0.957 | S. cerevisiae deletion strains, locus YJR016C, strain ILV3, active compounds read low 0.967 | S. cerevisiae deletion strains, locus YJR066W, strain TOR1 (second series), active compounds read low 0.971 | S. cerevisiae deletion strains, locus YJR066W, strain TOR1, active compounds read low 0.921 | S. cerevisiae deletion strains, locus YKL048C, strain ELM1, active compounds read low 0.99 | S. cerevisiae deletion strains, locus YKL067W, strain YNK1, active compounds read low 1 | S. cerevisiae deletion strains, locus YKL101W, strain HSL1, active compounds read low 0.985 | S. cerevisiae deletion strains, locus YKL193C, strain SDS22, active compounds read low 0.962 | S. cerevisiae deletion strains, locus YKL203C, strain TOR2, active compounds read low 1.07 | S. cerevisiae deletion strains, locus YLR113W, strain HOG1, active compounds read low 0.971 | S. cerevisiae deletion strains, locus YLR133W, strain CKI1, active compounds read low 0.958 | S. cerevisiae deletion strains, locus YLR403W, strain SFP1, active compounds read low 0.959 | S. cerevisiae deletion strains, locus YML070W, strain DAK1, active compounds read low 0.959 | S. cerevisiae deletion strains, locus YMR001C, strain CDC5, active compounds read low 0.961 | S. cerevisiae deletion strains, locus YMR205C, strain PFK2 (second series), active compounds read low 0.996 | S. cerevisiae deletion strains, locus YMR277W, strain FCP1, active compounds read low 0.95 | S. cerevisiae deletion strains, locus YNL006W, strain LST8, active compounds read low 0.967 | S. cerevisiae deletion strains, locus YNL020C, strain ARK1, active compounds read low 0.968 | S. cerevisiae deletion strains, locus YNL161W, strain CBK1, active compounds read low 0.975 | S. cerevisiae deletion strains, locus YNL183C, strain NPR1, active compounds read low 1.04 | S. cerevisiae deletion strains, locus YNL207W, strain RIO2, active compounds read low 0.985 | S. cerevisiae deletion strains, locus YNL222W, strain SSU72, active compounds read low 0.951 | S. cerevisiae deletion strains, locus YNL307C, strain MCK1 (second series), active compounds read low 0.945 | S. cerevisiae deletion strains, locus YOL078W, strain AVO1, active compounds read low 0.965 | S. cerevisiae deletion strains, locus YOL136C, strain PFK27, active compounds read low 0.955 | S. cerevisiae deletion strains, locus YOR061W, strain CKA2, active compounds read low 0.98 | S. cerevisiae deletion strains, locus YOR119C, strain RIO1, active compounds read low 1.05 | S. cerevisiae deletion strains, locus YOR231W, strain MKK1, active compounds read low 0.927 | S. cerevisiae deletion strains, locus YOR329C, strain SCD5, active compounds read low 0.975 | S. cerevisiae deletion strains, locus YPL031C, strain PHO85, active compounds read low 0.968 | S. cerevisiae deletion strains, locus YPL153C, strain RAD53, active compounds read low 0.96 | S. cerevisiae deletion strains, locus YPL204W, strain HRR25, active compounds read low 0.965 | S. cerevisiae deletion strains, locus YPL209C, strain IPL1, active compounds read low 0.974 | S. cerevisiae deletion strains, locus YPL256C, strain CLN2, active compounds read low 0.984 | S. cerevisiae deletion strains, locus YPR025C, strain CCL1, active compounds read low 0.965 | S. cerevisiae deletion strains, locus YPR106W, strain ISR1, active compounds read low 0.96 | S. cerevisiae deletion strains, locus YPR111W, strain DBF20, active compounds read low 0.978 | S. cerevisiae deletion strains, strain NNK1, active compounds read low 0.984 | S. cerevisiae deletion strains, strain TSCII, active compounds read low 0.963
